Experiment [1] in a line: antimalarial activity against Dd2 strain (AID 2302;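 active = growth inhibition above 50% at the single 2 µM test dose, taken to imply half-maximal potency below 2 µM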;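 also: 0% = DMSO untreated growth and 100% = chloroquine plus artemisinin killed control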). Conditions: P. falciparum Dd2 in RBCs, LDH growth readout, 72 h; at 2 µM; hits give high values.
A short description of experiment [2]: human hepatoma cell viability loss – ATP luminescence, cytotoxicity control for P. falciparum antimalarial project, primary screen (AID 2303;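 active = inhibition above 50%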;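 also: 0% = DMSO wells and 100% = digitonin-killed cells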). Conditions: HepG2 viability, 24-48 h, at 10 µM, hits give high values.
The target in experiment [3] is L-lactate dehydrogenase (Plasmodium falciparum (isolate CDC / Honduras)) (UniProt Q27743). Put plainly: PfLDH activity inhibition – cell lysate, 3D7 strain, counter-screen for P. falciparum growth inhibition project (AID 2304).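 Also: 0% = vehicle and 100% = reference inhibitor.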 Conditions: P. falciparum 3D7 crude extract, LDH APAD/NBT absorbance; at 2 µM; hits give high values.
Chain of L-lactate dehydrogenase (Plasmodium falciparum (isolate CDC / Honduras)) (Q27743 whole entry, looked up): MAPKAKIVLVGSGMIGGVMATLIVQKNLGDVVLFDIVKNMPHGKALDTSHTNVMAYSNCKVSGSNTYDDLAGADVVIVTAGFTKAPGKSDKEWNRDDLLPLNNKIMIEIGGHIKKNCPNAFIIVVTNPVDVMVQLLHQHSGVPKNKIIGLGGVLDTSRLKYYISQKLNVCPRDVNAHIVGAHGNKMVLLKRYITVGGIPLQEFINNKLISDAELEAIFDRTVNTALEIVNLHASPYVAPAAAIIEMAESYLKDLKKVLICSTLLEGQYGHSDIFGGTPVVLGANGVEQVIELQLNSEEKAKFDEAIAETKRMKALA
A short description of experiment [4]: inhibition of 3D7 malaria parasite growth – strain 3D7 (AID 2306).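 Also: 0% = DMSO wells and 100% = chloroquine plus artemisinin control wells.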 Conditions: P. falciparum 3D7 erythrocytic growth, LDH absorbance, 72 h; at 2 µM; hits give high values.
The target in experiment [5] is Calcium-dependent protein kinase 1 (Plasmodium falciparum (isolate 3D7)) (UniProt P62344). Put plainly: PfCDPK1 kinase inhibitors, biochemical, TCAMS library (AID 1159585; cut-off not given, nearly all actives have IC50 up to about 0.98 µM;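 also: inhibitors leave more ATP so luminescence rises with inhibition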). Conditions: recombinant PfCDPK1, Kinase-Glo ATP depletion luminescence.
Chain of Calcium-dependent protein kinase 1 (Plasmodium falciparum (isolate 3D7)) (P62344 whole entry, looked up): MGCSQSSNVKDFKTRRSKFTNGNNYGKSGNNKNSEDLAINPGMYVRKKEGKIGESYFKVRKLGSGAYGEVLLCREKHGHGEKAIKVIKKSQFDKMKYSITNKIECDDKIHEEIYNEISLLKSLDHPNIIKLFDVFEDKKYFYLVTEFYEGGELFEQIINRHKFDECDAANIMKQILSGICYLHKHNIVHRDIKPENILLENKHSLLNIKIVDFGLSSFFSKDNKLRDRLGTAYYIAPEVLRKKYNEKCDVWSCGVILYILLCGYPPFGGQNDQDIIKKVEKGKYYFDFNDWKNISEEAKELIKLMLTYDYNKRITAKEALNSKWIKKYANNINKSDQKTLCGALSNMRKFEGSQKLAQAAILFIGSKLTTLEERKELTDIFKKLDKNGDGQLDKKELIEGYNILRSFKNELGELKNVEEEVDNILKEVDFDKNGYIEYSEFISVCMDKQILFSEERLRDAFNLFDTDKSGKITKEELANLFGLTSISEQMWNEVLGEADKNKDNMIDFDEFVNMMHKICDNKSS
Experiment [6] has as its target Plasmodium falciparum protein kinase 6 (PK6, PF3D7_1337100) (UniProt Q8IDW1). The experiment can be described thus: PfPK6 kinase inhibitors, biochemical, TCAMS library (AID 1159586). Conditions: recombinant PfPK6, Kinase-Glo ATP depletion luminescence. Background: In Kinase-Glo more light means more ATP remaining.
In experiment [7] the target is Protein kinase 7 (PK7), Plasmodium falciparum 3D7 (PF3D7_0213400) (UniProt Q7YTF7). Put plainly: inhibition of Plasmodium PK7 catalytic activity – biochemical, TCAMS antimalarial set, Kinase-Glo luminescence (AID 1159587). Conditions: recombinant PfPK7, Kinase-Glo ATP depletion luminescence.
Chain of Protein kinase 7 (PK7), Plasmodium falciparum 3D7 (PF3D7_0213400) (Q7YTF7 1-343): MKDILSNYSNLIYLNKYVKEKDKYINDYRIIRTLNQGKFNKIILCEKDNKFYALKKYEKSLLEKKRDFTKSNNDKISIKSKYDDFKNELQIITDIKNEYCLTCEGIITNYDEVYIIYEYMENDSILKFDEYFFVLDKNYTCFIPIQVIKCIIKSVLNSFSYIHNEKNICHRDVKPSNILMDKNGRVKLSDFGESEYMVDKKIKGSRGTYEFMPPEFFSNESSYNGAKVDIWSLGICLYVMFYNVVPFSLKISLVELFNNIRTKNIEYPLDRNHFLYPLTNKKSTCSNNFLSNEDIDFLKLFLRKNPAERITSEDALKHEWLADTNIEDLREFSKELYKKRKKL
Experiment [8] addresses Calcium-dependent protein kinase 4 (Plasmodium falciparum (isolate 3D7)) (UniProt Q8IBS5). The experiment can be described thus: PfCDPK4 kinase inhibitors, biochemical, TCAMS library (AID 1159588; cut-off not given, nearly all actives have IC50 up to about 0.91 µM). Conditions: recombinant PfCDPK4, Kinase-Glo ATP depletion luminescence.

Unmarked numbers belong to inactive results. For some of these results: Potency and affinity values are given separately. Calls of active or inactive are those of the source. Unless noted, no rule for the calls is given here.

Chain of Calcium-dependent protein kinase 4 (Plasmodium falciparum (isolate 3D7)) (Q8IBS5 whole entry, looked up): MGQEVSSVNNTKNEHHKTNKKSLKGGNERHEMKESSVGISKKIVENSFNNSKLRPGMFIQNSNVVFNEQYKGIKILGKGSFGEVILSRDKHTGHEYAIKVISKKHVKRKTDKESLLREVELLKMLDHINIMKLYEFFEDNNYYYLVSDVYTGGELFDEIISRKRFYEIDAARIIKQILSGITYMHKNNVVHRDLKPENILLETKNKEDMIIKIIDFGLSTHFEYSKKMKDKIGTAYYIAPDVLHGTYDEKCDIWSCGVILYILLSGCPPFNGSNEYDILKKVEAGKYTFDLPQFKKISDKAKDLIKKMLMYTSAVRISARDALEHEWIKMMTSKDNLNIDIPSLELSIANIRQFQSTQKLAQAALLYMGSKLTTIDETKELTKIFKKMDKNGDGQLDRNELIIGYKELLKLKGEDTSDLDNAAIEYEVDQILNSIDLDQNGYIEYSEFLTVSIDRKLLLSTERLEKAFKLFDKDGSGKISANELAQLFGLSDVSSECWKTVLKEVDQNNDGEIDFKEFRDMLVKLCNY
Chain of Plasmodium falciparum protein kinase 6 (PK6, PF3D7_1337100) (Q8IDW1 1-305): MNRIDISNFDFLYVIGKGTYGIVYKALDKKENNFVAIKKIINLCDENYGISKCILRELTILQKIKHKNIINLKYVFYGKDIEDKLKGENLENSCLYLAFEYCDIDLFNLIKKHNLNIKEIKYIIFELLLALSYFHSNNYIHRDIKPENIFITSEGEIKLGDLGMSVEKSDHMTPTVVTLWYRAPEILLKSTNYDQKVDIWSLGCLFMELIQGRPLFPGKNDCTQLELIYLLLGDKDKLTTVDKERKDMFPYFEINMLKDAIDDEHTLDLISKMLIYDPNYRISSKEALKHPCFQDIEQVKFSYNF

As for `CC1(C)CCCN(C(=O)c2cccc(-n3nc(-c4ccc(Cl)cc4)cc3N)c2)C1`, the values for the growth inhibition in experiment [1] and in experiment [4] were 98% (active) and 101% (active), respectively. The inhibition in experiment [2] is 13%; in experiment [3], -2%. Further, the outcome in experiment [5], in experiment [6], in experiment [7] and in experiment [8] was inactive.

`CCCCCOc1ccc(C(=NC)N(CCCCC)CCCCC)c2ccccc12`: the growth inhibition in experiment [1] was 80% (active); in experiment [4] it was 96% (active). In addition, the inhibition in experiment [2] was 70% (active); in experiment [3], 3%. The outcome in experiment [5], in experiment [6], in experiment [7] and in experiment [8] was inactive.

As for `CCN(CC)CCN(CCN(CC)CC)c1ccc(-c2nc3cc(Cl)c(Cl)cc3[nH]2)cc1`, the growth inhibition in experiment [1] is 97% (active); in experiment [4], 101% (active). In addition, the results for the inhibition in experiment [2] and in experiment [3] were 9% and 2%, respectively. The result in experiment [5], in experiment [6], in experiment [7] and in experiment [8] was inactive.

Turning to `Cc1ccc(N2C(=O)C3C(C2=O)[C@]2(c4ccccc4)C(=O)[C@@]3(c3ccccc3)C(c3ccccc3)=C2c2ccccc2)c(C)c1` (stereo not given in full), the growth inhibition in experiment [1] and in experiment [4] was 96% (active) throughout. In addition, the inhibition is 3% in experiment [2] and 6% in experiment [3]. Also, the result in experiment [5], in experiment [6], in experiment [7] and in experiment [8] was inactive.

Regarding `O=C(Nc1cccc(-c2ccc(-c3nc4ccc(C(F)(F)F)cc4[nH]3)cc2)c1)Nc1ccc(Cl)c(Cl)c1`, the results for the growth inhibition in experiment [1] and in experiment [4] were 51% (active) and 100% (active), respectively. In addition, the inhibition in experiment [2] was 93% (active); in experiment [3] it was -2%. In addition, the result in experiment [5], in experiment [6], in experiment [7] and in experiment [8] was inactive.

Turning to `Cc1nc(NCCc2cnc[nH]2)cc(NCc2ccccc2)n1`, the growth inhibition in experiment [1] was 5%; in experiment [4] it was 100% (active). For the same compound, the inhibition in experiment [2] was 5%; in experiment [3], -2%. Moreover, the outcome in experiment [5], in experiment [6], in experiment [7] and in experiment [8] was inactive.

For the compound `COc1ccc(-c2cccc(NC(=O)c3cccc(C#N)c3)c2)cc1CN1CCCC1`, the growth inhibition in experiment [1] was 32%; in experiment [4], 98% (active). For the same compound, the inhibition was 28% in experiment [2] and -4% in experiment [3]. Besides, the result in experiment [5], in experiment [6], in experiment [7] and in experiment [8] was inactive.

`CCN1CCN(c2cc(C)c3cc(NC(=O)c4cccc(Cl)c4)ccc3n2)CC1`: the growth inhibition in experiment [1] was 58% (active); in experiment [4], 100% (active). For the same compound, the inhibition in experiment [2] was 4%; in experiment [3], -4%. Further, the result in experiment [5], in experiment [6], in experiment [7] and in experiment [8] was inactive.

Take `COc1cc(CCNc2nc(NCc3ccccc3-c3ccccc3)nc(N3CCC(N)CC3)n2)ccc1O`: the values for the growth inhibition in experiment [1] and in experiment [4] were 70% (active) and 100% (active), respectively. Further, the inhibition is 25% in experiment [2] and -4% in experiment [3]. Further, the outcome in experiment [5], in experiment [6], in experiment [7] and in experiment [8] was inactive.

Turning to `O=C(NCCCCCN1CCC(c2c[nH]c3ccccc23)CC1)Nc1cccc(I)c1`, the growth inhibition in experiment [1] is 11%; in experiment [4], 99% (active). Also, the values for the inhibition in experiment [2] and in experiment [3] were 70% (active) and -8%, respectively. The result in experiment [5], in experiment [6], in experiment [7] and in experiment [8] was inactive.

In the case of `CC(Cc1ccc(OCCN2CCN(c3ccccc3)CC2)cc1)NCC(O)c1cccc(Cl)c1F` (stereo not given), the growth inhibition is 56% (active) in experiment [1] and 92% (active) in experiment [4]. The inhibition was 40% in experiment [2] and 6% in experiment [3]. Besides, the result in experiment [5], in experiment [6], in experiment [7] and in experiment [8] was inactive.

Regarding `CNC(=O)C1Cc2c([nH]c3c(C)cccc23)C2(N1)C(=O)Nc1ccc(OC(F)(F)F)cc12` (stereo not given), the growth inhibition was 50% (active) in experiment [1] and 100% (active) in experiment [4]. Besides, the inhibition in experiment [2] is -7%; in experiment [3] it was -3%. Further, the result in experiment [5], in experiment [6], in experiment [7] and in experiment [8] was inactive.

For the compound `C=CCOC(=O)N1CCC(CNCc2cccc(-c3ccc(-c4nc5c(C)cccc5[nH]4)s3)c2)C1` (stereo not given), the growth inhibition in experiment [1] was 82% (active); in experiment [4] it was 101% (active). The inhibition is 11% in experiment [2] and -6% in experiment [3]. Further, the result in experiment [5], in experiment [6], in experiment [7] and in experiment [8] was inactive.

For `O=C(NCC1CCC(C(=O)NC2CCCc3ccccc32)CC1)c1ccc(O)c(-c2cccc([N+](=O)[O-])c2)c1` (stereo not given), the growth inhibition in experiment [1] is 97% (active); in experiment [4], 99% (active). Also, the inhibition is 2% in experiment [2] and -2% in experiment [3]. Also, the result in experiment [5], in experiment [6], in experiment [7] and in experiment [8] was inactive.

Take `Cn1c2c(c3ccccc31)CN(CCC1(c3ccc(Cl)c(Cl)c3)CN(C(=O)Cc3ccccc3)CCO1)CC2` (stereo not given): the growth inhibition in experiment [1] was 91% (active); in experiment [4] it was 95% (active). Besides, the inhibition is 22% in experiment [2] and 0% in experiment [3]. Moreover, the result in experiment [5], in experiment [6], in experiment [7] and in experiment [8] was inactive.

For the compound `CCNc1cc(C(=O)N[C@@H](Cc2ccccc2)[C@H](O)CNC2CCC(C(C)(C)C)CC2)cc(N2CCCC2=O)c1` (stereo not given in full), the growth inhibition in experiment [1] and in experiment [4] was 98% (active) in each case. Further, the inhibition was 38% in experiment [2] and -3% in experiment [3]. Further, the result in experiment [5], in experiment [6], in experiment [7] and in experiment [8] was inactive.

As for `COc1ccccc1N1CCN(CCCCNC(=O)c2ccc(NC(=O)c3cc(Cl)cc(Cl)c3)cc2)CC1`, the growth inhibition is 75% (active) in experiment [1] and 101% (active) in experiment [4]. Moreover, the values for the inhibition in experiment [2] and in experiment [3] were 9% and 2%, respectively. Further, the outcome in experiment [5], in experiment [6], in experiment [7] and in experiment [8] was inactive.

As to `O=S(=O)(c1ccc(OCc2ccc(Cl)cc2)cc1)c1cc2c(cc1OCc1ccccc1)CCN(C1CCC1)CC2`, the growth inhibition in experiment [1] is 13%; in experiment [4], 89% (active). Moreover, the inhibition in experiment [2] was 17%; in experiment [3] it was 6%. Also, the result in experiment [5], in experiment [6], in experiment [7] and in experiment [8] was inactive.

For `Oc1cccc(-c2nc(-c3ccccc3)c(-c3ccc(Oc4ccc(-c5[nH]c(-c6cccc(O)c6)nc5-c5ccccc5)cc4)cc3)[nH]2)c1`, the values for the growth inhibition in experiment [1] and in experiment [4] were 96% (active) and 91% (active), respectively. Also, the results for the inhibition in experiment [2] and in experiment [3] were 6% and 0%, respectively. Moreover, the result in experiment [5], in experiment [6], in experiment [7] and in experiment [8] was inactive.

On to `CCOc1cc2ncnc(Nc3ccc(OCc4ccccc4F)c(Cl)c3)c2cc1OCC`, for which the growth inhibition in experiment [1] was 74% (active); in experiment [4], 101% (active). In addition, the inhibition in experiment [2] was 4%; in experiment [3], -2%. Also, the outcome in experiment [5], in experiment [6], in experiment [7] and in experiment [8] was inactive.

For orientation: inhibition means the relative decrease from the control value, in per cent.

The values above are taken from PubChem BioAssay.
